# Test results reported in paper PMC4336329 (PLoS ONE, 2015).
# Out of some 310,000 compounds screened, about 14,000 (4.5%) showed an effect of 50% or more. The effect is printed as a negative number. This excerpt belongs to a sample that is enriched for strong results.
# Biological target: human ether-à-go-go-related gene (hERG) potassium channel (human, UniProt Q12809)
# Experiment: primary screen, population patch clamp on CHO cells stably expressing hERG; higher = less effect of the substance
# 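Note: peak tail current of the secondary pulse compared with the same well before compound.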
# Sequence of human ether-à-go-go-related gene (hERG) potassium channel (Q12809 whole entry, looked up): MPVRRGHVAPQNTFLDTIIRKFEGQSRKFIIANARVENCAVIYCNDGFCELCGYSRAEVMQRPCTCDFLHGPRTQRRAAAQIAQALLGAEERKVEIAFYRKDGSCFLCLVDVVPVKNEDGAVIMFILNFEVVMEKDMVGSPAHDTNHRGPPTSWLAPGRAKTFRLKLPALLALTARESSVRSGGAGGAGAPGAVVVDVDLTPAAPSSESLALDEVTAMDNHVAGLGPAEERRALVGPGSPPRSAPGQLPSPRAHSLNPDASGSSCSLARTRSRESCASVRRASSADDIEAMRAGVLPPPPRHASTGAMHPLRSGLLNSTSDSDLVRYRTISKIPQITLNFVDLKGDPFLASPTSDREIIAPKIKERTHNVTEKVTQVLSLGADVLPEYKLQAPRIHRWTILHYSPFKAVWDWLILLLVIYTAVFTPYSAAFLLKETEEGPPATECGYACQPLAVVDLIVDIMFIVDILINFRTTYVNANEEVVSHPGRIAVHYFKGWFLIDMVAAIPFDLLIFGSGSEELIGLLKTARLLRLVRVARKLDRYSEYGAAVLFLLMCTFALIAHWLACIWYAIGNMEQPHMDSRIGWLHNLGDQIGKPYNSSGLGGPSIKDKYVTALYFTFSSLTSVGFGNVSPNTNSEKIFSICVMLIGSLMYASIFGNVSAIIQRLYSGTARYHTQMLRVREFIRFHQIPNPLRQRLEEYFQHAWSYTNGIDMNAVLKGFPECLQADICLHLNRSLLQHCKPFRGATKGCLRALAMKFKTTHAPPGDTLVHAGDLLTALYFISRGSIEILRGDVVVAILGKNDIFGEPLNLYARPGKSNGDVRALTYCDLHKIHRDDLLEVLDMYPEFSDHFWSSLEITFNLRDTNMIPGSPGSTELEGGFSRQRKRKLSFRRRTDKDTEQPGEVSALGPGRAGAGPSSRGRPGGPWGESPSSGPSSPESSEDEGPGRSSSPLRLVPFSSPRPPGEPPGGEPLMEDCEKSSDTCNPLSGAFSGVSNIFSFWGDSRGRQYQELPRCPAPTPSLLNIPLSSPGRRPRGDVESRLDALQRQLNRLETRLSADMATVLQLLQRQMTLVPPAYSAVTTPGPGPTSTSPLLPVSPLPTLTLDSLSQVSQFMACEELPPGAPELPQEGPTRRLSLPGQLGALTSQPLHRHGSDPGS
row,Structure (SMILES),"hERG current change (%, negative = inhibition) at 10uM"
1,COc1cccc(CNS(=O)(=O)c2c(C(=O)N3CCCCC3)c(C)n(C)c2C)c1,9.63%
2,CCOc1ccc(CCNC(=O)c2cccc(S(=O)(=O)N3CC(C)OC(C)C3)c2)cc1OCC (stereo not shown),-27.3%
3,Cc1ccc(C(C(=O)NCc2ccco2)N(C(=O)CNC(=O)c2cccs2)c2ccc(C)cc2)cc1 (stereo not shown),27.3%
4,O=C(Nc1ccc2oc(-c3cccnc3)nc2c1)c1ccco1,-33.2%
5,Cn1c(N2CCN(C(=O)NCc3ccccc3)CC2)nc2ccccc21,-60%
6,COc1cccc(CNc2nc3nc(C)c(Cl)c(C)n3n2)c1,-57.9%
7,O=C(Nc1ccc(F)c(Cl)c1)C1CCCN(c2cnccn2)C1 (stereo not shown),-24.9%
8,CCC(=O)OC1(C)C(=O)C=C2C=C(CCCCNC(=O)OC(C)(C)C)OC=C2C1=O (stereo not shown),6.58%
9,CCc1ccccc1NC(=O)c1cc(-c2cccc(O)c2)on1,12.7%
10,Cc1nn(-c2ccccn2)c2c1C(c1ccncc1)C1=C(CC(C)(C)CC1=O)N2 (stereo not shown),-50.8%
11,O=C(O)c1nccnc1C(=O)Nc1ccc(Oc2c(Cl)cccc2Cl)nc1,-26.1%
12,O=C(NCCCn1ccnc1)c1ccc(C(F)(F)F)cc1,-10.8%
13,CSCCC(NC(=O)c1ccccc1)C(=O)N(C)CC(=O)Nc1ccc(N2CCOCC2)cc1 (stereo not shown),5.72%
14,C=CCSC(CC)(CC)C(N)=O,3.1%
15,COc1ccc(NS(=O)(=O)c2ccc(Oc3ncccn3)cc2)cc1,3.85%
16,Cc1occc1-c1nnc(SCC(=O)NC2CCCC2)n1C,15.5%
17,Cc1cc(NC(=O)CN2C(=O)NC(c3ccccc3)(c3ccc(C)c(C)c3)C2=O)no1 (stereo not shown),-48.5%
18,Cc1cc(SCC(=O)NCCN2C(=O)CSC2=O)nc2c(C)cccc12,0.207%
19,CCC(=O)n1nc(-c2ccc(Cl)cc2)nc1N,3.71%
20,COc1ccc(C)cc1NC(=O)CSc1nnc(-c2ccco2)n1Cc1ccco1,-12.8%
21,O=C(c1ccc([N+](=O)[O-])s1)N1CCc2ccccc2C1,13%

row,Structure (SMILES),"hERG current change (%, negative = inhibition) at 10uM"
1,CCN(CC)CCn1c(=N)n(CC(O)c2ccc(OC)c(OC)c2)c2ccccc21.Cl (stereo not shown),14.4%
2,CC1(C)NC(=O)N(CC(=O)N2CCCC(C(F)(F)F)C2)C1=O (stereo not shown),10.4%
3,Cc1cccc(C)c1NC(=O)c1cccc2c1C(=O)N(C1CCCCC1)C2,-7.01%
4,COc1ccc(CC(=O)NCc2nnc(SCC(=O)Nc3nccs3)n2-c2ccccc2)cc1,2.7%
5,Cc1nc(NCc2ccc(S(N)(=O)=O)cc2)c2c(C)c(C)sc2n1,2.83%
6,O=C(C1=C[C@H](C2CC2)C[C@H](OCc2ccc(CO)cc2)O1)N1CCN(Cc2ccccc2)CC1,-62.7%
7,O=C(NCCN1CCOCC1)c1cc2c(=O)n3ccccc3nc2n1Cc1ccccc1,-5.9%
8,CC1=C(C)C(=O)N(C(C)CCc2ccccc2)C1=O (stereo not shown),4.9%
9,O=c1[nH]nc(Cc2ccc(Cl)cc2)c2ccccc12,8.04%
10,CCOCCCNc1nc2nc3ccc(C)cn3c(=O)c2cc1C(=O)NCC1CCCO1 (stereo not shown),-77.7%
11,CCc1cc2c(SCC(=O)N(C)C3CCS(=O)(=O)C3)ncnc2s1 (stereo not shown),-20.1%
12,CN(C)CC(O)COc1cccc(OCC(O)CN(C)C)c1.Cl (stereo not shown),11.8%
13,CCOc1cccc(CN2CCN(CCCc3ccccc3)C(CCO)C2)c1O (stereo not shown),-76.3%
14,CN(Cc1ccccc1OCCO)CC1CCCN(CCc2ccc(Cl)cc2)C1 (stereo not shown),-66.9%
15,CCOC(=O)COn1c(-n2nc(C)cc2C)nc2ccccc2c1=O,0.487%
16,Cl.Oc1ccccc1Nc1nc(NCC2CCCO2)c2ccccc2n1 (stereo not shown),-67.5%
17,COC(=O)c1nn(-c2ccc(OC)cc2)c(=O)cc1NN,26.7%
18,CN(C)c1ccc(N2C(=NC(=O)C3CCCO3)SC3CS(=O)(=O)CC32)cc1 (stereo not shown),11.1%
19,CC(=O)N(CCCN(C)C)c1nc2ccc(C)cc2s1.Cl,-7.07%
20,Cc1cc2c(cc1S(=O)(=O)NCCc1ccc(Cl)cc1)OCC(=O)N2,-21.3%
21,CCOC(=O)C1CCCN(Cc2ccc(OCc3ccccc3)cc2)C1.O=C(O)C(=O)O (stereo not shown),-40.6%

row,Structure (SMILES),"hERG current change (%, negative = inhibition) at 10uM"
1,O=C(NCCCn1ccnc1)/C(=C/c1ccc(Cl)cc1)NC(=O)c1ccccc1,-74.7%
2,Cc1ccc(NC(=O)CCN2C(=O)c3cccc4cccc(c34)C2=O)cc1,9.71%
3,CCOc1ccc(Nc2nc(N3CCOCC3)nc(N3CCOCC3)n2)cc1,-17.9%
4,CC1CCCN(c2nc(-c3cccnc3)nc3scc(-c4ccccc4)c23)C1 (stereo not shown),11.6%
5,COc1cccc(-c2ncc3ccccn23)c1.O=C(O)C(=O)O,-5%
6,CCOC(=O)c1[nH]cnc1C(=O)O,-2.12%
7,CC1CN(c2oc(COc3ccc(Cl)cc3Cl)nc2C#N)CC(C)O1 (stereo not shown),-13.6%
8,CCn1ncc(S(=O)(=O)Nc2cccnc2)c1C,5.02%
9,O=C(NCc1ccco1)c1cc2nc(-c3cccs3)cc(C(F)(F)F)n2n1,-17.6%
10,CC(C)(O)C#Cc1ccc(C(=O)N2CCN(c3ccc(Cl)cc3)CC2)cc1,-9.19%
11,COc1ccc(Cc2nnc(NC(=O)c3ccc(Cl)c([N+](=O)[O-])c3)s2)cc1,15%
12,CCCN(CCC)S(=O)(=O)c1ccc(NC(=O)C2CCCO2)cc1 (stereo not shown),-64.4%
13,O=C(Nc1nccs1)c1ccc(COc2ccccc2Br)o1,-6.85%
14,CCOC(=O)c1cnc2c(ccc3ccccc32)c1NCCCN(C)C,-47%
15,CCC(O)(CCN1CCCCC1)c1ccccc1 (stereo not shown),-5.84%
16,Cl.Oc1ccc(CC2CC3CCN2CC3)cc1O (stereo not shown),12.7%
17,CC(=O)c1cccc(OCC(=O)N2CCN(c3ccc(C(F)(F)F)cn3)CC2)c1,-16.3%
18,COCC1CCN(Cc2nc(-c3ccc4c(c3)OCO4)no2)C1 (stereo not shown),-17.1%
19,CCOC(=O)[C@@H](CCc1ccccc1)N[C@H](C)C(=O)N1[C@H](C(=O)O)C[C@@H]2CCC[C@@H]21,15.9%
20,O=C(CN1CCN(Cc2ccc(Cl)cc2)C1=O)NCCN1CCCC1,1.66%
21,CCOC(=O)N1CCN(C(=O)CN(Cc2ccc(Cl)cc2)S(=O)(=O)c2ccccc2)CC1,-70.1%

row,Structure (SMILES),"hERG current change (%, negative = inhibition) at 10uM"
1,CCOC(=O)C1=c2s/c(=C\c3cccnc3)c(=O)n2C(N)=C(C(=O)OC)C1c1cccnc1 (stereo not shown),14.7%
2,COc1cc(C(=O)O/N=C(\N)c2ccc([N+](=O)[O-])cc2)cc(OC)c1OC,-45.2%
3,CCOc1ccccc1NC(=O)CSc1nc2ccccc2c(=O)n1CC1CCCO1 (stereo not shown),-68%
4,O=C(CN1CCN(CC(=O)Nc2ccccc2F)CC1)Nc1ccc2c(c1)OCCO2,-71.2%
5,COc1ccccc1C(c1nnnn1C(C)(C)C)N1CCCCCC1 (stereo not shown),-20.9%
6,COCCNc1nnc(SCC(=O)Nc2nnc(-c3ccccc3)o2)s1,21.8%
7,COc1ccc(-c2nnnn2C(C)C)cc1S(=O)(=O)Nc1ccccc1,-13.9%
8,Cc1ccc(NC(=O)c2ccc(NC(=O)C3CCCCC3C(=O)O)cc2)cc1 (stereo not shown),14.4%
9,Cc1c(NC(=O)c2ccc(Cl)nc2)cccc1-c1nc2cccnc2s1,-48.1%
10,COC(=O)c1cc2cc(OC)ccc2n1C,0.821%
11,Cc1ccc(NC(/C=C/N(C)C)=C/C(=O)C(F)(F)F)c(C)c1,-56.7%
12,Cc1n[nH]c(C)c1CCNC(=O)C1CCC(=O)N(CCc2cccc(F)c2)C1 (stereo not shown),9.63%
13,Cc1cccc(Nc2nc(-c3ccccn3)cs2)n1,12.9%
14,c1ccc(C2Nc3cccc4cccc(c34)N2)cc1,14%
15,CCN(CC)CCN(C(=O)c1ccc2c(c1)OCCO2)c1nc2ccc(C)cc2s1.Cl,-71.2%
16,Cc1c(N)c(C(C)(C)C)cc(C(C)(C)C)c1[N+](=O)[O-],0.751%
17,O=C(CNC1CCCCC1)NN=C(c1ccccc1)c1ccccc1,-59.8%
18,COc1ccc(C)cc1NC(=O)C1CCCN(S(=O)(=O)c2ccc3c(c2)CCCN3C(C)=O)C1 (stereo not shown),-2.38%
19,O=C(c1ccc(CNS(=O)(=O)c2ccccc2)cc1)N1CCN(c2ccccn2)CC1,-28.5%
